PubChem BioAssay AID1159580 (chemical genetic matrix, 2015)
“And” between values parts separate entries of the source, which are not always exact repeats. Equal values may be shown once. Hit rate of the full screen: of about 5,500 compounds, about 2,000 (36%) were called active. Not shown: some 18% with an inconclusive outcome. Rule as the data show it: active = normalized growth mostly below about 0.91 (no sharp cut-off); inconclusive = no clear call, values can overlap the other calls; inactive = mostly above about 0.92. The list shows a part of the results.

Experiment: chemical genetic growth profiling, strain panel (AID 1159580);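 also: tested at 20 µM; growth read once vehicle control cultures reached saturation at 30 °C; 1 = growth at the plate median or of vehicle wells; lower values mean less growth of the strain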
Conditions: S. cerevisiae deletion strains, growth OD

Measured: normalized growth

C[n+]1cc2c3c(ccc2c2ccc4cc5c(cc4c21)OCO5)OCO3
0.073 (active) and 0.976 (inactive): locus YJL095W, strain BCK1, stronger effect = lower value
inactive: locus YBR171W, strain sec66, stronger effect = lower value 0.983 | locus YDL185W, strain tfp1, stronger effect = lower value 0.914 | locus YDR001C, strain nth1, stronger effect = lower value 0.928 | locus YDR069C, strain doa4, stronger effect = lower value 0.902 | locus YDR195W, strain ref2 1.09 | locus YER002W, strain NOP16, stronger effect = lower value 1.01 | locus YGL167C, strain pmr1, stronger effect = lower value 0.974 | locus YHR079C, strain IRE1, stronger effect = lower value 0.985 | locus YJL154C, strain vps35, stronger effect = lower value 0.962
active: locus YAL013W, strain DEP1, stronger effect = lower value 0.06 and 0.0669 | locus YAL021C, strain ccr4, stronger effect = lower value 0.823 | locus YAL026C, strain drs2, stronger effect = lower value 0.657 | locus YAL030W, strain snc1, stronger effect = lower value 0.676 | locus YBL061C, strain skt5, stronger effect = lower value 0.627 | locus YBR009C, strain hhf1, stronger effect = lower value 0.268 | locus YBR021W, strain FUR4, stronger effect = lower value 0.146 | locus YBR023C, strain chs3, stronger effect = lower value 0.592 | locus YBR229C, strain ROT2, stronger effect = lower value 0.0617 | locus YBR231C, strain swc5, stronger effect = lower value 0.326 | locus YBR279W, strain paf1, stronger effect = lower value 0.674 | locus YCL011C, strain gbp2, stronger effect = lower value 0.34 | locus YCL016C, strain dcc1, stronger effect = lower value 0.535 | locus YCL029C, strain bik1, stronger effect = lower value 0.0684 | locus YCL061C, strain MRC1, stronger effect = lower value 0.672 | locus YCL069W, strain vba3, stronger effect = lower value 0.596 | locus YCR088W, strain abp1, stronger effect = lower value 0.802 | locus YDL005C, strain med2, stronger effect = lower value 0.711 | locus YDL035C, strain GPR1, stronger effect = lower value 0.057 | locus YDL040C, strain nat1, stronger effect = lower value 0.858 | locus YDL074C, strain BRE1, stronger effect = lower value 0.0875 | locus YDL101C, strain DUN1, stronger effect = lower value 0.0699 | locus YDL134C, strain PPH21, stronger effect = lower value 0.0603 | locus YDL192W, strain arf1, stronger effect = lower value 0.0735 | locus YDR101C, strain arx1, stronger effect = lower value 0.0711 | locus YDR137W, strain rgp1, stronger effect = lower value 0.692 | locus YDR150W, strain NUM1, stronger effect = lower value 0.0564 | locus YDR159W, strain sac3, stronger effect = lower value 0.62 | locus YDR162C, strain NBP2, stronger effect = lower value 0.0557 | locus YDR297W, strain sur2, stronger effect = lower value 0.609 | locus YDR318W, strain mcm21, stronger effect = lower value 0.0705 | locus YDR334W, strain swr1, stronger effect = lower value 0.46 | locus YDR335W, strain msn5, stronger effect = lower value 0.714 | locus YDR363W, strain ESC2, stronger effect = lower value 0.0888 | locus YDR388W, stronger effect = lower value 0.0658 | locus YDR392W, strain spt3, stronger effect = lower value 0.11 | locus YDR502C, strain sam2, stronger effect = lower value 0.0731 | locus YEL003W, strain gim4, stronger effect = lower value 0.668 | locus YEL037C, strain rad23, stronger effect = lower value 0.797 | locus YEL061C, strain CIN8 (second series), stronger effect = lower value 0.7 | locus YEL061C, strain CIN8, stronger effect = lower value 0.0546 | locus YER015W, strain faa2, stronger effect = lower value 0.516 | locus YER016W, strain bim1, stronger effect = lower value 0.788 | locus YER110C, stronger effect = lower value 0.0876 | locus YER111C, strain swi4, stronger effect = lower value 0.847 | locus YER155C, strain BEM2 (second series), stronger effect = lower value 0.442 | locus YER155C, strain BEM2, stronger effect = lower value 0.0755 | locus YER167W, strain BCK2, stronger effect = lower value 0.0605 | locus YFR010W, strain ubp6, stronger effect = lower value 0.898 | locus YGL078C, strain dbp3, stronger effect = lower value 0.907 | locus YGL086W, strain mad1, stronger effect = lower value 0.0683 | locus YGL173C, strain kem1, stronger effect = lower value 0.772 | locus YGL227W, strain vid30, stronger effect = lower value 0.519 | locus YGL240W, strain doc1, stronger effect = lower value 0.396 | locus YGL248W, strain PDE1, stronger effect = lower value 0.0602 | locus YGL253W, strain hxk2, stronger effect = lower value 0.501 | locus YGR078C, strain PAC10, stronger effect = lower value 0.0588 | locus YGR135W, strain pre9, stronger effect = lower value 0.0753 | locus YGR229C, strain SMI1, stronger effect = lower value 0.0651 | locus YGR252W, strain gcn5, stronger effect = lower value 0.18 | locus YHR013C, strain ard1, stronger effect = lower value 0.319 | locus YHR027C, strain rpn1, stronger effect = lower value 0.73 | locus YHR079C, strain IRE1 (second series), stronger effect = lower value 0.0663 | locus YHR094C, strain hxt1, stronger effect = lower value 0.0664 | locus YHR129C, strain ARP1, stronger effect = lower value 0.0634 | locus YHR142W, strain chs7, stronger effect = lower value 0.348 | locus YHR200W, strain rpn10, stronger effect = lower value 0.0675 | locus YIL066C, strain RNR3, stronger effect = lower value 0.0586 | locus YIL073C, strain SPO22, stronger effect = lower value 0.133 | locus YIL125W, strain kgd1, stronger effect = lower value 0.915 | locus YIR030C, strain dcg1, stronger effect = lower value 0.0697 | locus YJL092W, strain hpr5, stronger effect = lower value 0.793 | locus YJL095W, strain BCK1 (second series), stronger effect = lower value 0.467 | locus YJL115W, strain asf1, stronger effect = lower value 0.881 | locus YJL129C, strain trk1, stronger effect = lower value 0.309 | locus YJL134W, strain LCB3, stronger effect = lower value 0.0573 | locus YJL164C, strain tpk1, stronger effect = lower value 0.363 | locus YJL166W, strain qcr8, stronger effect = lower value 0.242 | locus YJL168C, strain set2, stronger effect = lower value 0.0819 | locus YJL187C, strain SWE1 (second series), stronger effect = lower value 0.0606 | locus YJL187C, strain SWE1, stronger effect = lower value 0.618
0.0584 (active) and 0.981 (inactive): locus YHR030C, strain SLT2, stronger effect = lower value
